Assay [1] addresses Cellular tumor antigen p53 (Homo sapiens) (UniProt P04637). As to the kind of experiment: Primary qHTS for small molecule compounds that upregulate eGFP-tagged delta133p53alpha (in N-terminal) cells. (AID 2060322).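 Also: series mostly up to about 56 µM; 0% = DMSO vehicle and 100% = reference activator; nearly all actives have a fitted effect of over 75% in size.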 As to conditions: NCI-H358 eGFP-delta133p53alpha fluorescence, 24 h; activation: active compounds read high. In short, it runs like this:
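NCI-H358 cells pre-induced 24 h with 10 ng/ml doxycycline to express N-terminal eGFP-delta133p53alpha, then dosed 24 h at 37C without doxycycline; fixed, Hoechst-stained, GFP intensity by laser scanning cytometry, normalized to DMSO (0%) and 57.5 uM 5-azacytidine (100%).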
For orientation: Quantitative high-throughput screening tests each substance at several concentrations.

In assay [2] the target is Aldehyde dehydrogenase, mitochondrial (Homo sapiens) (UniProt P05091). The assay can be described thus: qHTS for Inhibitors of the Aldehyde Dehydrogenase Family (ALDH2) Primary screen (AID 2061308).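 Also: plate controls were vehicle for no effect and reference inhibitor for full effect; nearly all actives have a fitted effect of over 55% in size.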
Assay [3] concerns the target Retinaldehyde dehydrogenase 3 (Homo sapiens) (UniProt P47895). As to the kind of experiment: qHTS for Inhibitors of the Aldehyde Dehydrogenase Family (ALDH1A3) Validation screen (AID 2061312). Also: nearly all actives have a fitted effect of over 45% in size. Also: potency is read from the fitted curve at half-maximal effect.
Assay [4] shares this target. The assay can be described thus: qHTS for Inhibitors of the Aldehyde Dehydrogenase Family (ALDH1A3) Primary screen (AID 2061315).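 Also: plate controls were DMSO vehicle for no effect and reference inhibitor for full effect.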

SMILES strings stand for the structures. “And” between values parts separate entries of the source, which are not always exact repeats. Equal entries are not always repeated. Records with an inconclusive call do not appear. Values without a mark were called inactive. The source made the active and inactive calls. Calls follow the shape of the dose curve; as a rule, active = well fitted curve in the direction sought with a large enough effect; inconclusive = small, poorly fitted or top-dose-only effect, or another doubt; inactive = no such curve, though single readings can be large; an effect the other way counts as inactive or inconclusive.

Sequence of Cellular tumor antigen p53 (Homo sapiens) (P04637 whole entry, looked up): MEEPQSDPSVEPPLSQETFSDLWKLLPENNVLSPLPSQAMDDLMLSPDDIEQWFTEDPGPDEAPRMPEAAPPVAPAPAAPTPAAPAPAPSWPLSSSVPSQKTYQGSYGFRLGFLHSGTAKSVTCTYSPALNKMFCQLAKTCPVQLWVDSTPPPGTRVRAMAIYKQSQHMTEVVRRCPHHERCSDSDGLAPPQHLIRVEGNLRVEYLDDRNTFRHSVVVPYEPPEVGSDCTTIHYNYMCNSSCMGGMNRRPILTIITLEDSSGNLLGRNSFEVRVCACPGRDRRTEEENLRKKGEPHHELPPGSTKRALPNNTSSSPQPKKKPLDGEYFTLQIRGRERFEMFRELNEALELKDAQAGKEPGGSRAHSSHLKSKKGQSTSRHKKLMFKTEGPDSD

In the case of `COc1ccccc1Oc1c(NS(=O)(=O)c2ccc(C)cn2)nc(-c2ccncc2)nc1OC`, the activation in assay [1] was 20%. Besides, the Potency result in assay [2], in assay [3] and in assay [4] was “inactive” each time.
Regarding `Cc1cc(C(=O)N2CCCCc3ccccc32)ccc1CNC(=O)N1CCC[C@H]1C(=O)N(C)C`, the activation in assay [1] is 4.3%. In addition, the Potency entry in assay [2], in assay [3] and in assay [4] was “inactive” in each case.
Regarding `CN(C1CCc2c(c3ccccc3n2CC(=O)O)C1)S(=O)(=O)c1ccc(F)cc1` (configuration not stated), the activation in assay [1] was -3.55% and 0% and -0.955%. The Potency entry in assay [2], in assay [3] and in assay [4] was “inactive” throughout.
In the case of `CCN1C[C@H](C)n2c(c(O)c3c(=O)n(Cc4ccc(F)c(Cl)c4)nc(C(=O)NC)c32)C1=O`, the activation in assay [1] is -11.2% and 13.4% and -6.68%. In addition, the Potency result in assay [2], in assay [3] and in assay [4] was “inactive” in each case.
As for `Cn1c(=O)cc(N2CCCC(N)C2)n(Cc2cc(F)ccc2C#N)c1=O` (configuration not stated), the activation in assay [1] is -2.86%. In addition, the Potency result in assay [2], in assay [3] and in assay [4] was “inactive” each time.
In the case of `CCCCCCOc1cc2c(cc1N(C)c1ncc(C(=O)O)cn1)C(C)(C)CCC2(C)C`, the activation in assay [1] was -3.82%. Moreover, the Potency entry in assay [2], in assay [3] and in assay [4] was “inactive” in each case.
As for `CC(C)(C[C@@](O)(Cc1cc2ccncc2[nH]1)C(F)(F)F)c1cc(F)ccc1O`, the activation in assay [1] is 13.4%. Further, the Potency result in assay [2], in assay [3] and in assay [4] was “inactive” in each case.
In the case of `Cn1c2ccc(NC(=O)c3ccccc3)cc2c(=O)n2nc(C(=O)O)cc12`, the activation in assay [1] is 8.59%. Besides, the Potency result in assay [2], in assay [3] and in assay [4] was “inactive” throughout.
For the compound `COc1cc2nc(N3CCN(C(=O)COc4c(OC)cccc4C(C)C)CC3)nc(N)c2cc1OC`, the activation in assay [1] is -11%. In addition, the Potency result in assay [2], in assay [3] and in assay [4] was “inactive” each time.
As for `CC(C)(C#N)c1ccc(N2C(=O)OCc3cnc4ccc(-c5cnc6ccccc6c5)cc4c32)cc1`, the activation in assay [1] was -3.82%. Moreover, the Potency entry in assay [2], in assay [3] and in assay [4] was “inactive” each time.
With `CC(C)CCNc1ncccc1C(=O)N1CCN(Cc2ccccc2)CC1`, the activation in assay [1] is -4.3%. Also, the Potency entry in assay [2], in assay [3] and in assay [4] was “inactive” throughout.
`Oc1ccc2nc(CN3CCC(Cc4ccccc4F)CC3)[nH]c2c1`: the activation in assay [1] was -1.91%. Moreover, the Potency entry in assay [2], in assay [3] and in assay [4] was “inactive” throughout.
On to `Cc1ccc(-c2c(-c3nn(C)c4ncnc(N5CC[C@H](N6CCCCC6)C5)c34)cnn2C)cc1`, for which, in assay [1], the activation was 0.477%. For the same compound, the Potency result in assay [2], in assay [3] and in assay [4] was “inactive” throughout.
For the compound `CCCC(Nc1nc(-c2ccc(NC(=O)NCC)c(OC)c2)ncc1C)c1cccnc1` (configuration not stated), the activation in assay [1] was -2.86%. The Potency result in assay [2], in assay [3] and in assay [4] was “inactive” each time.
Take `O=C(OC1CN2CCC1CC2)N1CCc2ccccc2C1c1ccccc1` (configuration not stated): the activation in assay [1] was -3.82%. The Potency result in assay [2], in assay [3] and in assay [4] was “inactive” each time.
Consider `Cc1cc(C)c(S(=O)(=O)N(Cc2ccc(-c3cccc(S(C)(=O)=O)c3)cc2)Cc2ccc(C(F)(F)F)o2)c(C)c1`, for which the activation in assay [1] was -0.955%. The Potency entry in assay [2], in assay [3] and in assay [4] was “inactive” throughout.
Turning to `O=C(Nc1cc(-c2ccccc2)nn1-c1ccccc1)c1ccc([N+](=O)[O-])cc1`, the activation in assay [1] is -11%. Further, the Potency result in assay [2], in assay [3] and in assay [4] was “inactive” in each case.
For `CCOc1cc(CC(=O)NC(CC(C)C)c2ccccc2N2CCCCC2)ccc1C(=O)O` (configuration not stated), the activation in assay [1] is -4.3%. Besides, the Potency entry in assay [2], in assay [3] and in assay [4] was “inactive” each time.
In the case of `CNC(C)C(=O)NC(C(=O)N1CCCC1c1nc(C(=O)c2ccc(F)cc2)cs1)C1CCCCC1` (configuration not stated), the activation in assay [1] was 17.2%. For the same compound, the Potency entry in assay [2], in assay [3] and in assay [4] was “inactive” throughout.
In the case of `CNc1nc(NCc2ccc(NS(C)(=O)=O)cc2Cl)cc(-c2ccccn2)n1`, the activation in assay [1] was 7.64%. Besides, the Potency result in assay [2], in assay [3] and in assay [4] was “inactive” throughout.
Take `C#CCN(Cc1cc2c(=O)n(C)c(CN3CCN(C)CC3)nc2cc1Cl)c1ccc(C(=O)NCc2cccnc2)cc1`: the activation in assay [1] was 0.955%. Moreover, the Potency result in assay [2], in assay [3] and in assay [4] was “inactive” in each case.
Turning to `CC(=O)N(C)C1(c2ccccc2)CCN(CCC[C@]2(c3ccc(Cl)c(Cl)c3)CCCN(C(=O)c3ccccc3)C2)CC1`, the activation in assay [1] is 16.9%. Moreover, the Potency result in assay [2], in assay [3] and in assay [4] was “inactive” throughout.
As for `CC1(C)Oc2ncnc(N)c2N=C1c1ccc(C23CCC(CC(=O)O)(CC2)CC3)cc1`, the activation in assay [1] is -11.9%. The Potency entry in assay [2], in assay [3] and in assay [4] was “inactive” throughout.
As for `O=C1NC(=O)C(c2cn3c4c(cccc24)CCC3)C1c1c[nH]c2ccccc12` (configuration not stated), in assay [1], the activation was 18.6%. Moreover, the Potency result in assay [2], in assay [3] and in assay [4] was “inactive” in each case.
For the compound `COC(=O)c1ccc2c(c1)[nH]c1ncnc(NCCCN3CCCCC3)c12`, in assay [1], the activation is 0.477%. Also, the Potency result in assay [2] and in assay [4] was “inactive” throughout. Further, the Potency in assay [3] is 31.6 µM (active).
In the case of `CNC(=O)[C@@H](c1ccccc1)N1CCc2cc(OC)c(OC)cc2[C@@H]1CCc1ccc(C(F)(F)F)cc1`, the activation in assay [1] is -3.34%. Also, the Potency entry in assay [2], in assay [3] and in assay [4] was “inactive” each time.
With `O=C(Nc1nc2ccccc2n1CCc1ccccc1)c1ccccc1`, in assay [1], the activation is 6.68%. In addition, the Potency result in assay [2], in assay [3] and in assay [4] was “inactive” each time.
`Nc1nc2c(ncn2[C@@H]2O[C@H](CO)[C@@H](O)[C@H]2O)c(=O)[nH]1`: in assay [1], the activation is -1.43%. Moreover, the Potency result in assay [2], in assay [3] and in assay [4] was “inactive” each time.

The values above are taken from PubChem BioAssay (NCATS).
